Only some compounds are listed: those with a hit (about 0.3% of all), similar ones and a draw of the others.
NPYLR7 ag: activates Aedes aegypti NPYLR7 receptor | AID 1259423 | HEK293T NPYLR7/Galpha15, GCaMP6s calcium fluorescence | activation, % at 10 µM | actives 0.15% (n = 270,000); in the data active = activation above about 40%;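 also: 0% = vehicle and 100% = reference agonist at the receptor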
hcGAS lum: blocks human cGAS activity; actives 0.081% (n = 290,000); recombinant h-cGAS, ATP depletion, Kinase-Glo luminescence; inhibition, % at 12.5 µM; Q8N884; AID 1259398;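 also: 0% = vehicle reaction and 100% = reaction without DNA for no activity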
mcGAS lum: inhibitors of mouse cGAS | inhibition, % at 12.5 µM | Q8C6L5 | actives 0.15% (n = 160,000) | recombinant cGAS, Kinase-Glo ATP depletion luminescence;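 also: 0% = negative control wells and 100% = reference inhibitor with no enzyme activity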
Target sequence (Q8C6L5 whole entry, looked up): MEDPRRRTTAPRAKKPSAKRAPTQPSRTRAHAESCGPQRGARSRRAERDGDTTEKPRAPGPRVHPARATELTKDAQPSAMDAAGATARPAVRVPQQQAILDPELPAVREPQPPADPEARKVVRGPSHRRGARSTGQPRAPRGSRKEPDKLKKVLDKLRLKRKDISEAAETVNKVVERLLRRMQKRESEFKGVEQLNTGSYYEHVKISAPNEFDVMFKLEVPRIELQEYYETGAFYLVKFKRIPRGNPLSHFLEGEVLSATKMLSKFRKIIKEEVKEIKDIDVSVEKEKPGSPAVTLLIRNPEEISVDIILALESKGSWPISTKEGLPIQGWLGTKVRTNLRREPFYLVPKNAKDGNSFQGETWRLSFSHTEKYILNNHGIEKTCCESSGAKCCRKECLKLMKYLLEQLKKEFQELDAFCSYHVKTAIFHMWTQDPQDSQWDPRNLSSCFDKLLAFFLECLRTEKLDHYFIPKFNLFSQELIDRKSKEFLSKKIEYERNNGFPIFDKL
Starred values were filed as active, the others as inactive; ! = a repeat was not active. Rule as the data show it, unless noted: active = inhibition above about 40%; inactive = the rest.

Screening C(=N/Nc1nc(-c2ccccc2)c2ccccc2n1)/c1nc2ccccc2[nH]1 returned NPYLR7 ag -15, hcGAS lum -2 and mcGAS lum -5.
Screening CCOC(=O)c1sc(NC(=O)CSc2nnc3ccccn23)c(C(=O)OCC)c1C returned NPYLR7 ag -2, hcGAS lum -6 and mcGAS lum -3.
`N#CC(C#N)=CC(=N)C(C#N)c1cc(O)c(O)c(O)c1` (centres undefined) gave NPYLR7 ag 7, hcGAS lum 12 and mcGAS lum 51*.
Screening Cc1cc(O)c(CN2CCN(CCO)CC2)c2c1C(=O)/C(=C/c1ccc(F)cc1)O2 returned NPYLR7 ag 15, hcGAS lum -7 and mcGAS lum -7.
Screening O=C(NC1CCN(c2ccccc2C(=O)N2CCc3ccccc3C2)CC1)c1ccccc1Cl returned NPYLR7 ag 12, hcGAS lum -3 and mcGAS lum -6.
Screening Cc1cccc2[nH]c(CCNC(=O)c3cc(C(C)C)on3)nc12 returned NPYLR7 ag 4, hcGAS lum 73* and mcGAS lum -9.
CC(C)NC(=O)Cn1c(CO)cnc1SCC(=O)Nc1ccc(C(N)=O)cc1 was read as NPYLR7 ag 10 and hcGAS lum 2.
O=C(CCl)N1CCCc2cc([N+](=O)[O-])ccc21 was read as NPYLR7 ag 2, hcGAS lum 1 and mcGAS lum 96*.
Screening CC(C)CN1CCC(C2CCN(c3ncnc4nc[nH]c34)C2)CC1 (centres undefined) returned NPYLR7 ag 4, hcGAS lum -6 and mcGAS lum -18.
Screening O=C(O)C1C2CC3C1C(=O)Oc1ccccc1C1c4sc(=O)[nH]c4SC2C13 (centres undefined) returned NPYLR7 ag 15, hcGAS lum -4 and mcGAS lum 14.
Screening CCCCN1CCC(CCC(=O)c2cc(Cl)c(N)cc2OC)CC1 returned NPYLR7 ag 13 and hcGAS lum -3.
CCCS(=O)(=O)N1CCN=C1SCc1ccccc1C was read as NPYLR7 ag 44*, hcGAS lum -13 and mcGAS lum -10.
CSCCn1c(=NC(=O)c2cc(C)no2)sc2cc3c(cc21)OCCO3 was read as NPYLR7 ag 5, hcGAS lum -7 and mcGAS lum -6.
`CC(C(=O)O)N1C(=O)/C(=C/c2ccc([N+](=O)[O-])cc2)SC1=S` (centres undefined) gave NPYLR7 ag -2, hcGAS lum -1 and mcGAS lum 39.
`Cc1cc(C)nc(SCc2cc(=O)n3[nH]c(C)c(-c4ccccc4)c3n2)n1` gave NPYLR7 ag -3 and hcGAS lum -11.
Screening CC(NCCC(c1ccccc1)c1ccccc1)c1ccccc1 (centres undefined) returned NPYLR7 ag 59*!, hcGAS lum -4 and mcGAS lum -5.
For O=C1CCCCCN1CO the results were NPYLR7 ag -6, hcGAS lum 83* and mcGAS lum 3.
For N#CC(C#N)=C1C=C2C=C(N3CCCCCC3)CCC2CC1 (centres undefined) the results were NPYLR7 ag 673*, hcGAS lum -6 and mcGAS lum -4.
For O=c1c(-c2ccc(O)cc2)coc2cc(O)cc(O)c12 the results were NPYLR7 ag 0, hcGAS lum -1 and mcGAS lum -1.
`Cc1cc(-c2ccco2)nc2cc3c(cc12)OCO3` gave NPYLR7 ag 0 and hcGAS lum 1.
For CCCNc1nc2ccccn2c(=O)c1C=C1SC(=S)N(CC(C)C)C1=O the results were NPYLR7 ag 2 and hcGAS lum -13.
COc1cc(C(=O)O)c(N)cc1OC(F)F was read as NPYLR7 ag -5 and hcGAS lum 4.
For O=c1[nH]c2c(Br)c(Br)c(Br)cc2o1 the results were NPYLR7 ag 12, hcGAS lum 35 and mcGAS lum 66*.
For COc1ccc(NS(=O)(=O)c2ccc(NS(=O)(=O)c3ccc(OC)c(C)c3)cc2)cc1 the results were NPYLR7 ag -7, hcGAS lum -6 and mcGAS lum -5.
`O=C1CSC(=S)N1N=Cc1ccc([N+](=O)[O-])o1` gave NPYLR7 ag 3, hcGAS lum 4 and mcGAS lum 59*.
For Cc1nc(C(C)NC2CCN(c3ccccn3)CC2)cs1 (centres undefined) the results were NPYLR7 ag 8, hcGAS lum -14 and mcGAS lum -8.
Screening O=c1oc2cc(O)ccc2cc1-c1nnc(-c2ccccc2)o1 returned NPYLR7 ag 35, hcGAS lum 9 and mcGAS lum -6.
CCNC(=O)C1(C)CCN1Cc1ccc(OC)c2ccccc12 (centres undefined) was read as NPYLR7 ag 8 and hcGAS lum -2.
O=C(O)c1ccc([C@@H]2Nc3ccc(I)cc3[C@@H]3C=CC[C@@H]32)cc1 was read as NPYLR7 ag 10, hcGAS lum 28 and mcGAS lum 71*.
Screening CC(NCC1CCC1)c1ccccc1 (centres undefined) returned NPYLR7 ag -7 and hcGAS lum -3.
Screening CCOC(=O)N1CCN(c2ccc(/C=C(\C#N)c3nc4ccccc4s3)o2)CC1 returned NPYLR7 ag 5 and hcGAS lum -7.
Screening O=C(O)Cc1cc(I)c(Oc2cc(I)c(O)c(I)c2)c(I)c1 returned hcGAS lum 68* and mcGAS lum 94*.
For COc1ccc2c(c1)OCC(C=C(C#N)S(=O)(=O)c1ccc(Br)cc1)=C2 the results were NPYLR7 ag 93* and hcGAS lum -6.
`CN(C)CCNc1ccc(C(=O)N2CCC(CN3CCCC3=O)CC2)cn1` gave NPYLR7 ag 2, hcGAS lum -4 and mcGAS lum -14.
For COc1ccc(C(=O)N2CCC3(CC2)CN(C2CCC2)CC3CO)cn1 (centres undefined) the results were hcGAS lum 48* and mcGAS lum -5.
CC(C)CNC(=O)CN(C)C(=O)c1csc(Nc2cc(Cl)ccc2Cl)n1 was read as NPYLR7 ag 3 and hcGAS lum 166*.
Screening COc1cc(-c2nc3ccc(Br)cn3c2NC(C)(C)CC(C)(C)C)ccc1OS(=O)(=O)c1cccc2ccccc12 returned NPYLR7 ag 8, hcGAS lum -4 and mcGAS lum -9.
`COc1cc2c(C#N)c(N(CCO)CCO)nc(N)c2c(N)n1` gave NPYLR7 ag -4, hcGAS lum 56* and mcGAS lum 3.
Screening O=C(COc1cccc2c1CCC2=O)Nc1c(F)cccc1F returned NPYLR7 ag 4, hcGAS lum -5 and mcGAS lum -5.
Screening O=C(O)CN1C(=O)/C(=C\c2ccc(O)c(O)c2)SC1=S returned NPYLR7 ag 13, hcGAS lum -2 and mcGAS lum 5.
`N#CC1(C(=O)Nc2cccc(C(=O)Nc3ccccn3)c2)CCCC1` gave NPYLR7 ag 3 and hcGAS lum -4.
`CCC(=O)N=c1sc2cc(Cl)cc(Cl)c2n1C` gave NPYLR7 ag 8, hcGAS lum -3 and mcGAS lum -6.
